# Inconclusive results are not listed. Calls of active or inactive are those of the source. Unless noted, the call rests on the fitted dose curve; in most records, active means well fitted curve in the direction sought with a large enough effect; inconclusive means small, poorly fitted or top-dose-only effect, or another doubt; inactive means no such curve, though single readings can be large; an effect the other way counts as inactive or inconclusive.
# Legend:
# [1] = qHTS to identify inhibitors of the type 1 interferon - major histocompatibility complex class I in skeletal muscle: primary screen against the NCATS Mechanism Interrogation Plate v5.0 (MIPE) Libary (AID 1347411); further: nearly all actives have a fitted effect of over 65% in size; further: potency means the concentration at half of the fitted maximal effect;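 on activity change, negative = inhibition: plate controls were vehicle for no effect and reference inhibitor for full effect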
# Summary of the method: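 Cells were genome-edited human myoblasts carrying a HiBit tag on endogenous HLA-B. They were treated with IFN-beta (4.0 ng/ml) and titrated compounds (top 46 uM) for 24 hrs before lytic HiBiT detection.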
# [2] = target: Calcium and integrin-binding protein 1 (Homo sapiens) (UniProt Q99828); test: Primary qHTS for Identification of Calcium Integrin Binding Protein 1 (CIB1) Competitor (AID 1508620);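 further: GST tagged CIB1 binding a fluorescein labelled alphaIIb integrin peptide tracer; top concentration of the series differs between compounds; on the % scale 0 is the no-effect control and ±100 the full control effect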
# Chain of Calcium and integrin-binding protein 1 (Homo sapiens) (Q99828 whole entry, looked up): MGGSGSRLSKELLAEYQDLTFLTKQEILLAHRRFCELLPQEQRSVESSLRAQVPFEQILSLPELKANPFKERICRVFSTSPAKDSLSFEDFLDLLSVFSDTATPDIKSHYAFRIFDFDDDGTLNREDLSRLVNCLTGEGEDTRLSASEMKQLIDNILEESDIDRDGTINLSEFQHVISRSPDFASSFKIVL
# Summary of the method: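 Fluorescence polarization competition: CIB1-GST (1 uM final) preincubated with compound 15 min at room temperature, then FITC-labeled alphaIIb peptide (100 nM final) added for another 15 min. Polarization read at Ex 480/Em 540.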
# [3] = target: Glutathione peroxidase 1 (Homo sapiens) (UniProt P07203); test: Primary qHTS Assay for Inhibitors of Recombinant Selenoprotein Glutathione Peroxidase 1 (GPX1) (AID 1845191); further: nearly all actives have a fitted effect of over 65% in size
# Chain of Glutathione peroxidase 1 (Homo sapiens) (P07203 whole entry, looked up): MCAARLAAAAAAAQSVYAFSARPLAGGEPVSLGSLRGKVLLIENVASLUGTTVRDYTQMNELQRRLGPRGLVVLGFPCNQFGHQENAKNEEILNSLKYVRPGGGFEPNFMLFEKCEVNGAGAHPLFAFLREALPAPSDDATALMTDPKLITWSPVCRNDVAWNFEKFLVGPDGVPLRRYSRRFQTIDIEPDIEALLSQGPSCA
# Summary of the method: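 Recombinant GPX1 (10 nM final) was preincubated with compound for 30 min at room temperature, then reacted with 1 mM GSH, 0.5 mM CHP, 0.5 mM NADPH and 100 nM glutathione reductase; NADPH fluorescence (340/450 nm) was read at 0 and 15 min.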
# [4] = qHTS drug screen for cell cycle checkpoint inhibitors in PARPi-resistant BRCA-mutant ovarian cancer cell lines. (AID 1963452; calls by dose curve; further: potency means the concentration at half of the fitted maximal effect); details: PEO1/OlaR viability, CellTiter-Glo luminescence, 96 h; for Z-AUC: stronger effect = lower value
# Summary of the method: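 PEO1, PEO4 and PEO1/OlaR ovarian cancer cells, 600 per well, exposed 96 h at 37C to a dilution series. Viability read by CellTiter-Glo luminescence, normalized to DMSO and empty wells; activity summarized as Z-AUC.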
# [5] = Primary qHTS for inhibitors of nuclear receptor binding SET domain protein 2 (NSD2) in an isogenic RCH-ACV NSD2 p.E1099K mutant (9B) (AID 1645876); further: nearly all actives have a fitted effect of over 70% in size; further: potency means the concentration at half of the fitted maximal effect
# [6] = Primary qHTS for inhibitors of nuclear receptor binding SET domain protein 2 (NSD2) in an RCH-ACV wild type WT cells (2C) (AID 1645877); further: nearly all actives have a fitted effect of over 70% in size; further: potency means the concentration at half of the fitted maximal effect
# [7] = target: Phospholipid hydroperoxide glutathione peroxidase GPX4 (Homo sapiens) (UniProt P36969); test: Primary qHTS Assay for Inhibitors of Recombinant Selenoprotein Glutathione Peroxidase 4 (GPX4) (AID 1845192); details: outcome: dose series up to 50 µM unless noted; further: nearly all actives have a fitted effect of over 65% in size; further: potency means the concentration at half of the fitted maximal effect; on activity change, negative = inhibition: series mostly up to about 50 µM; on the % scale 0 is the no-effect control and ±100 the full control effect
# Chain of Phospholipid hydroperoxide glutathione peroxidase GPX4 (Homo sapiens) (P36969 whole entry, looked up): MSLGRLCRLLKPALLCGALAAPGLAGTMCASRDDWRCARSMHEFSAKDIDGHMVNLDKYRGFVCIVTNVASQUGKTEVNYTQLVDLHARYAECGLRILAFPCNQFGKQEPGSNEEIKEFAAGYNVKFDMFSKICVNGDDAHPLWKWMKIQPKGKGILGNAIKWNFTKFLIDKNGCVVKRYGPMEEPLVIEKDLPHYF
# Summary of the method: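 GR-coupled readout: 100 nM GR, 1 mM GSH, 0.5 mM NADPH; NADPH fluorescence (ex 340/em 450 nm) read at t=0 and after 15 min RT. GPX4 200 nM, preincubated 30 min with compound; substrate 0.5 mM CHP.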
# [8] = qHTS assay to identify inhibitors of the type 1 interferon - major histocompatibility complex class I in skeletal muscle: Counter screen cell viability and HiBit confirmation (AID 1347412); details: iHSKM muscle cells + IFN-b, HiBiT or CellTiter-Glo, 24 h; further: potency means the concentration at half of the fitted maximal effect; nearly all actives have a fitted effect of over 60% in size
# Summary of the method: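 HLA-B*08:01–HiBiT knock-in immortalized human myoblasts (C25cl48) stimulated with 4.0 ng/ml human IFN-beta and dosed with compound in a 12-point 1:3 titration (top final 46 uM). After 24 hrs at 37 C, HiBiT lytic luminescence or CellTiter Glo ATP read out.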
# [9] = NCATS anti-infectives library activity on the primary C. elegans qHTS viability assay (AID 1745855; calls by dose curve; further: potency means the concentration at half of the fitted maximal effect)
# Summary of the method: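 Viability is taken from GFP fluorescence of PE254-GFP-FLuc C. elegans imaged by laser cytometry over 7 days. Ten L1 worms per well grow at 21 °C on TOP10 E. coli capsules with titrated compound; levamisole marks toxicity.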
# [10] = NCATS anti-infectives library activity on HEK293 viability as a counter-qHTS vs the C. elegans viability qHTS (AID 1745854);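 further: HEK293 cells exposed to compounds for 24 hr before the viability read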; further: potency means the concentration at half of the fitted maximal effect
# Summary of the method: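 Cytotoxicity in human HEK293 cells is measured by ATP-dependent CellTiter-Glo luminescence following a 24 hr incubation with titrated library compounds at 37C. Top final concentration is 41.7 uM.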
# [11] = target: Cytochrome P450 2C9 (Homo sapiens) (UniProt P11712); test: Cytochrome P450 family 2 subfamily C member 9 (CYP2C9) small molecule antagonists: luciferase biochemical (cell-free) qHTS assay (AID 1645842; active means well fitted curve in the direction sought with a large enough effect in the repeat runs; an effect the other way counts as inactive or inconclusive; further: potency means the concentration at half of the fitted maximal effect; nearly all actives have a fitted effect of over 55% in size)
# Chain of Cytochrome P450 2C9 (Homo sapiens) (P11712 whole entry, looked up): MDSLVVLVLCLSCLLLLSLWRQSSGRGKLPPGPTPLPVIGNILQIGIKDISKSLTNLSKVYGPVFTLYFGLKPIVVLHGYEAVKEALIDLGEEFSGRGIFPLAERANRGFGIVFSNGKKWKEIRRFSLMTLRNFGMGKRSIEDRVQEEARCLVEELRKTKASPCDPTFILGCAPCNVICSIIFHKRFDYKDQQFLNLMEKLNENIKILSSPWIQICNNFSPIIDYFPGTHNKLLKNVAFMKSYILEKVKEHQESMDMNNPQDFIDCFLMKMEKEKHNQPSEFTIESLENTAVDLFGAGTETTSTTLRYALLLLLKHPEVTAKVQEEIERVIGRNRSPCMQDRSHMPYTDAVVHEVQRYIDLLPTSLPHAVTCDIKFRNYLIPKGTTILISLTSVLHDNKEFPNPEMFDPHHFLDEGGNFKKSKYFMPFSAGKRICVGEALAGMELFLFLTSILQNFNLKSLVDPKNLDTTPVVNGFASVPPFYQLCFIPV
# Summary of the method: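 Luminescence, after 20 min with luciferin detection reagent, reflected CYP2C9 turnover during a 1 h NADPH-driven reaction at 37C. Enzyme-substrate mix contained 0.4% bovine serum albumin and was preincubated with compound 10 min at room temperature.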
# [12] = measured here: PEO1 parental Z-AUC
smiles,measurement,setting,value
CN(Cc1ccccc1)C(=O)c1ccc(S(=O)(=O)Nc2ccccc2)cc1,Potency,[1],inactive
same,Potency,[2],inactive
same,Potency,[3],inactive
same,Z-AUC,[4],-0.829 (inactive)
same,Z-AUC,[4]; [12],-0.00385
same,Z-AUC,[4]; measured here: PEO4 Z-AUC,0.744
C=CCNc1c(O)cc2c(O)c1C[C@@H](C)C[C@H](OC)[C@H](O)[C@@H](C)/C=C(/C)[C@H](OC(N)=O)[C@@H](OC)/C=C\C=C(\C)C(=O)N2,Potency,[1],0.0523 µM (active)
same,Potency,[5],1.66 µM (active)
same,Potency,[6],1.05 µM (active)
same,Potency,[3],inactive
same,Potency,[7],inactive
same,Z-AUC,[4],0.465 (inactive)
same,Z-AUC,[4]; [12],0.348
same,Z-AUC,[4]; measured here: PEO4 Z-AUC,0.268
same,Potency,[8]; HiBiT,0.0443 µM (active)
CN1CCN(c2ccc3nc(-c4cc(C(C)(C)C)c(OCCCC(=O)NCCCN=[N+]=[N-])c(C(C)(C)C)c4)[nH]c3c2)CC1,Potency,[1],13.1 µM (active)
same,Potency,[5],7.42 µM (active)
same,Potency,[6],6.61 µM (active)
same,Potency,[3],inactive
same,Z-AUC,[4],0.842 (inactive)
same,Z-AUC,[4]; [12],0.24
same,Z-AUC,[4]; measured here: PEO4 Z-AUC,0.156
same,Potency,[8]; Viability,24.9 µM (active)
O=C(/C=C\n1cnc(-c2cc(C(F)(F)F)cc(C(F)(F)F)c2)n1)NNc1cnccn1,Potency,[1],7.39 µM (active)
same,Potency,[2],inactive
same,Potency,[5],2.63 µM (active)
same,Potency,[6],2.09 µM (active)
same,Potency,[9],25.8 µM (active)
same,Potency,[3],inactive
same,Z-AUC,[4],-0.586 (inactive)
same,Z-AUC,[4]; [12],-2.16
same,Z-AUC,[4]; measured here: PEO4 Z-AUC,-1.63
C=CC(=O)N1CC/C(=C\c2ccc(F)c([N+](=O)[O-])c2)C(=O)/C(=C/c2ccc(F)c([N+](=O)[O-])c2)C1,Potency,[1],0.658 µM (active)
same,Potency,[5],0.0833 µM (active)
same,Potency,[10],1.78 µM (active)
same,Potency,[3],inactive
same,Potency,[7],inactive
same,Potency,[4],0.219 µM (active)
same,Z-AUC,[4]; [12],-2.29
same,Z-AUC,[4]; measured here: PEO4 Z-AUC,-2.19
same,Potency,[8]; HiBiT,0.222 µM (active)
O=C(O)c1ccc(O)c2ncccc12,Potency,[1],inactive
same,Potency,[2],inactive
same,Potency,[5],20.9 µM (active)
same,Potency,[3],inactive
same,Potency,[7],inactive
same,Z-AUC,[4],1.08 (inactive)
same,Z-AUC,[4]; [12],0.983
same,Z-AUC,[4]; measured here: PEO4 Z-AUC,1.08
C[C@@H](Oc1ccc2[nH]nc(/C=C/c3cnn(CCO)c3)c2c1)c1c(Cl)cncc1Cl,Potency,[1],0.93 µM (active)
same,Potency,[5],0.833 µM (active)
same,Potency,[6],0.417 µM (active)
same,Potency,[3],inactive
same,Z-AUC,[4],-1.01 (inactive)
same,Z-AUC,[4]; [12],-0.521
same,Z-AUC,[4]; measured here: PEO4 Z-AUC,-0.403
same,Potency,[8]; HiBiT,0.557 µM (active)
CN(C)C[C@@H]1CCn2cc(c3ccccc32)C2=C(C(=O)NC2=O)c2cn(c3ccccc23)CCO1,Potency,[1],4.66 µM (active)
same,Potency,[5],7.42 µM (active)
same,Potency,[3],inactive
same,Potency,[7],inactive
same,Z-AUC,[4],0.756 (inactive)
same,Z-AUC,[4]; [12],0.389
same,Z-AUC,[4]; measured here: PEO4 Z-AUC,0.797
same,Potency,[8]; HiBiT,27.9 µM (active)
Cc1[nH]c(/C=C2\C(=O)Nc3ccc(S(=O)(=O)Cc4c(Cl)cccc4Cl)cc32)c(C)c1C(=O)N1CCC[C@@H]1CN1CCCC1,Potency,[1],5.23 µM (active)
same,Potency,[5],6.61 µM (active)
same,Potency,[6],5.25 µM (active)
same,Potency,[3],inactive
same,Potency,[7],inactive
same,Z-AUC,[4],0.541 (inactive)
same,Z-AUC,[4]; [12],0.565
same,Z-AUC,[4]; measured here: PEO4 Z-AUC,0.0929
same,Potency,[8]; HiBiT,22.2 µM (active)
Cc1c(-c2cnccn2)ssc1=S,Potency,[1],inactive
same,Potency,[5],16.6 µM (active)
same,Potency,[6],13.2 µM (active)
same,Potency,[10],inactive
same,Potency,[9],inactive
same,Potency,[3],inactive
same,Z-AUC,[4],-0.037 (inactive)
same,Z-AUC,[4]; [12],0.595
same,Z-AUC,[4]; measured here: PEO4 Z-AUC,0.421
COc1ccc2[nH]c3c(c2c1)CCN[C@]31CS[C@@H]2c3c(OC(C)=O)c(C)c4c(c3[C@H](COC1=O)N1[C@@H]2[C@H]2c3c(cc(C)c(OC)c3O)C[C@@H]([C@@H]1O)N2C)OCO4,Potency,[1],0.0535 µM (active)
same,Potency,[5],0.0017 µM (active)
same,Potency,[6],0.0017 µM (active)
same,outcome,[3],inactive [at 9.52 µM]
same,"activity change, negative = inhibition",[7],-15.3% [at 9.73 µM] (inactive)
O=C1OC2(CCC(C(=O)Nc3ccn(-c4ccccc4F)n3)CC2)c2cnccc21 (stereo not given),Potency,[1],inactive
same,Potency,[5],inactive
same,Potency,[6],inactive
same,Potency,[3],inactive
same,Potency,[7],inactive
same,Z-AUC,[4],0.0773 (inactive)
same,Z-AUC,[4]; [12],0.881
same,Z-AUC,[4]; measured here: PEO4 Z-AUC,0.97
Cc1c(-c2ccc(-c3ccccc3F)cc2)nc2ccc(F)cc2c1C(=O)O,Potency,[1],inactive
same,Potency,[5],0.105 µM (active)
same,Potency,[6],0.148 µM (active)
same,Potency,[10],inactive
same,Potency,[3],inactive
same,Potency,[7],inactive
same,Potency,[4],2.75 µM (active)
same,Z-AUC,[4]; [12],-1.54
same,Z-AUC,[4]; measured here: PEO4 Z-AUC,-1.34
COc1cc2c(NC3CCN(C4CCCCC4)CC3)nc(N3CCCN(C(C)C)CC3)nc2cc1OCCCN1CCCCC1,Potency,[1],11.7 µM (active)
same,Potency,[5],4.68 µM (active)
same,Potency,[6],5.25 µM (active)
same,Z-AUC,[4],1.47 (inactive)
same,Z-AUC,[4]; [12],1.1
same,Z-AUC,[4]; measured here: PEO4 Z-AUC,0.674
Cn1cc(/C=C/C(=O)c2cccc(F)c2)cc1/C=C/C(=O)NO,Potency,[1],inactive
same,Potency,[5],14.8 µM (active)
same,Potency,[6],18.6 µM (active)
same,Potency,[10],inactive
same,Potency,[3],inactive
same,Z-AUC,[4],0.818 (inactive)
same,Z-AUC,[4]; [12],0.213
same,Z-AUC,[4]; measured here: PEO4 Z-AUC,0.291
COc1cc(C(=O)NC(N)=Nc2ccc(C)c(NC(=O)c3ccc(-c4ccccc4)cc3)c2)cc(OC)c1OC,Potency,[1],inactive
same,Potency,[5],13.2 µM (active)
same,Potency,[6],11.8 µM (active)
same,Potency,[3],inactive
same,Potency,[7],inactive
COc1ccc([C@@H](O)[C@@H](C)Oc2ccc([C@H]3O[C@H](c4ccc(O[C@H](C)[C@H](O)c5ccc(OC)c(OC)c5)c(OC)c4)[C@H](C)[C@H]3C)cc2OC)cc1OC,Potency,[1],inactive
same,Potency,[5],5.25 µM (active)
same,Potency,[6],5.25 µM (active)
same,Potency,[3],inactive
same,Potency,[7],inactive
same,Z-AUC,[4],-1.98 (inactive)
same,Z-AUC,[4]; [12],-3.67
same,Z-AUC,[4]; measured here: PEO4 Z-AUC,-2.38
CC(C)c1c(-c2ccccc2)nc2c(C#N)c[nH]n2c1=O,Potency,[1],5.23 µM (active)
same,Potency,[5],inactive
same,Potency,[6],inactive
same,Potency,[3],inactive
same,Potency,[7],inactive
NS(=O)(=O)c1ccc(Cc2c(-c3cccc(-c4ccccc4)c3)nn(-c3nc(C(=O)O)cs3)c2CC2CC2)cc1,Potency,[1],inactive
same,Potency,[11],21.3 µM (active)
same,Potency,[6],5.25 µM (active)
same,Potency,[3],inactive
same,Potency,[7],6.4 µM (active)
same,Z-AUC,[4],-1.08 (inactive)
same,Z-AUC,[4]; [12],-0.77
same,Z-AUC,[4]; measured here: PEO4 Z-AUC,-1.44

# Source: PubChem BioAssay (NCATS)
